ATXN2 expr inh: Primary qHTS for Inhibitors of ATXN expression | 360,000 compounds, 0.72% hits | AID 1745845, 2022 | Potency, µM (titrated, usually from 57 µM), without a hit: at the top dose activity change, negative = inhibition, usual class: inhibitors | HEK-293 ATXN2-luciferase reporter, luminescence, 24 h; note: potency is the fitted concentration of half-maximal effect; % is set by controls: 0 for no effect and ±100 for the full control effect; nearly all actives have a fitted effect of over 55% in size
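qHTS (up to 57 uM final) was run with 24 h compound exposure of reporter cells at 37 °C. Each well was multiplexed: SteadyGlo luminescence measured ATXN2-luciferase expression after a fluorogenic Gly-Phe-AFC viability readout (25 uM final).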
IL1B secr inh: qHTS for Inhibitors of Inflammasome Signaling: IL-1-beta AlphaLISA Primary Screen. AID 743279, 2014. 360,000 compounds, 4.7% hits. THP-1 LPS/ATP IL-1B secretion, AlphaLISA, 16 h; stronger effect = lower value. activity change, % at 57.5 µM; in the data active = activity change below about -50%; inconclusive = mostly about -30% to -49%; note: % is set by controls: 0 for no effect and ±100 for the full control effect
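Secreted IL-1B measured by AlphaLISA bead assay after 16 h compound exposure of THP-1 cells; compounds (final up to 57.5 uM) added 1 h before LPS (250 ng/mL) and ATP (1.25 mM) stimulation; lower signal means less secretion.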
SW480 rerep: A quantitative high throughput screen for small molecules that induce DNA re-replication in SW480 colon adenocarcinoma cells; Potency, µM (top dose mostly 46.1 µM), inactives show top-dose re-replication activation, actives largely listed as activators; SW480 DNA re-replication, Hoechst DNA content imaging, 48 h; 340,000 compounds, 1.8% hits; note: potency is the fitted concentration of half-maximal effect; % of control where 0% means no effect; nearly all actives have a fitted effect of over 55% in size
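Image-based DNA-content assay: after two days of treatment, nuclei were labelled with the DNA dye Hoechst and imaged, and hits were compounds raising the count of nuclei showing high fluorescence intensity.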
MCF10A rereplic: A quantitative high throughput screen for small molecules that induce DNA re-replication in MCF 10a normal breast cells; AID 624296, 2012; Potency, µM (top dose mostly 46.1 µM), inactives show at the top dose activity, positive = re-replication, actives largely listed as activators; 350,000 compounds, 2.9% hits; MCF 10A DNA re-replication, Hoechst nuclear intensity, 48 h; note: potency is the fitted concentration of half-maximal effect; % of control where 0% means no effect; nearly all actives have a fitted effect of over 50% in size
PINK1 expr mod: A Quantitative High throughput Screen to Identify Chemical Modulators of PINK1 Expression; PINK1 immunofluorescence, high-content cytometry, 24 h; Potency, µM (doses to about 76.6 µM), without a hit: at the highest dose activation (PINK1 increase), hits mostly activators; 410,000 compounds, 0.2% hits; active = well fitted activation curve with a large enough effect; inconclusive = small, poorly fitted or top-dose-only effect; cell line not stated here; note: potency is the fitted concentration of half-maximal effect; % of control where 0% means no effect; nearly all actives have a fitted effect of over 65% in size
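Cells are seeded, rested 12 hours, then given compound at five concentrations or DMSO for 24 hours. After fixation, blocking and antibody staining, PINK1 amount and mitochondrial localization are scored; CCCP serves as control.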
S2 tox: Viability Counterscreen for Primary qHTS for Inhibitors of ATXN expression | S2 cells (HEK-293 line with an ATXN2-luciferase reporter) viability, CellTiter-Fluor protease fluorescence, 24 h | Potency, µM (doses to about 56.7 µM), usual class: cytotoxic | 400,000 compounds, 0.49% hits | AID 651635, 2014; note: potency is the fitted concentration of half-maximal effect; nearly all actives have a fitted effect of over 40% in size
Starred values were filed as active, the others as inactive; i = inactive; u = inconclusive; x = no result given; [ ] = another dose, or the depositor's remark. Shown are actives, neighbours in structure and some others; about 7.1% of the full set was active somewhere. Unless noted, calls come from the whole dose curve; as a rule, active = well fitted curve in the direction sought with a large enough effect; inconclusive = small, poorly fitted or top-dose-only effect, or another doubt; inactive = no such curve, though single readings can be large; an effect the other way counts as inactive or inconclusive.

SMILES | ATXN2 expr inh | IL1B secr inh | SW480 rerep | MCF10A rereplic | PINK1 expr mod | S2 tox
O=C(c1nc2ncccn2n1)N1CCOc2ccc(C(O)C(c3ccccc3)c3ccccc3)cc2C1 (configuration not stated) | x | x | x | x | 0% | i
CC(=O)Nc1ccccc1OCC(=O)NC(C)c1ccccc1 (configuration not stated) | x | -4 | 0% | 21% | 1% | i
CCOC(=O)c1cnc(Nc2ccc(OCC)cc2)nc1C | 12% | -4 | -8% | u | -2% | i
CCOC(=O)c1ccc(NC(=O)C(CC)Sc2nncn3c2cc2oc(C)cc23)cc1 (configuration not stated) | x | x | x | x | 1% | x
COc1ccc2nc3sc(C(=O)Nc4cc(Cl)c(OC)cc4OC)cc3cc2c1 | 12% | x | x | x | 0% | i
O=C(Nc1ccccn1)c1cccc(S(=O)(=O)N2CCc3ccccc3C2)c1 | -5% | -56* | 30% | u | 0% | i
Cc1[nH][nH]c(=O)c1C(c1c(C)[nH][nH]c1=O)c1cn(Cc2ccc(Cl)c(Cl)c2)c2ccccc12 | u | -98* | 9.2µM* | u | u | u
CC(C)N(Cc1nc(-c2ccc(Cl)cc2)no1)C(=O)/C=C/c1ccccc1 | -6% | -62* | 15% | u | 1% | i
COCC(=O)Nc1cc(C(=O)N2CC3CCC2C3)c2c(c1)nc(-c1ccncc1)n2C (configuration not stated) | x | x | x | x | -1% | i
O=C(/C=N/O)Nc1ccc2sc3ccccc3c2c1 | -2% | -100* | -139% | 11% | 2% | i
CCCN1CNc2c(c(=O)[nH]c(=S)n2CCc2cc(C)ccc2C)C1 | x | x | x | x | 0% | x
Cc1cc(C(=O)NCc2ccccc2)c2c(C)nn(-c3cccc(F)c3)c2n1 | -8% | x | x | x | 3% | i
O=S(=O)(c1ccc(Oc2ccc(S(=O)(=O)N(CCO)CCO)cc2)cc1)N(CCO)CCO | x | -8 | 0% | 5% | 0% | i
CCc1nc2c(OCCOc3ccc(F)cc3)cccn2c1N(C)C(=O)CC(C)C | u | -2 | x | x | 5% | i
OC(CNc1nc(-c2cccnc2)nc2ccccc12)c1ccccc1 (configuration not stated) | u | -66* | u | 21% | -2% | i
CCOC(=O)c1nn(-c2ccc(F)cc2)cc1O | x | -7 | 3% | -7% | 0% | i
Cn1c(SCC(=O)N2CCN(S(=O)(=O)c3ccccc3)CC2)nc2ccccc21 | -11% | 24 | -1% | 19% | -4%[38.3 µM] | i
COc1ccc(C2=NOC(C(=O)NCc3ccccn3)C2)cc1OC (configuration not stated) | 6% | 7 | 17% | 6% | 0% | i
COc1cc(/C=C/C(=O)OCC(=O)N2CCC(Cc3ccccc3)CC2)ccc1O | -21% | -70* | -7% | 27% | 0% | x
C[C@H](CO)N1C[C@H](C)[C@@H](CN(C)C(=O)Nc2ccc(C(F)(F)F)cc2)Oc2c(NC(=O)Nc3ccccc3)cccc2C1=O | u | -58* | 18% | u | 11% | x
Cc1ccc2nc(-c3ccc(NC(=S)NC4CC(C)(C)NC(C)(C)C4)cc3)sc2c1 | 7% | -97* | u | 29µM* | -1% | u
CCC1([N+](=O)[O-])COC(C=Cc2ccccc2)OC1 (configuration not stated) | 37% | -19 | -3% | -11% | 5% | i
Cc1ccc(/C=N/Nc2nncc(-c3ccccc3)n2)o1 | 37% | -9 | u | -34% | 6% | i
CCCCC[C@@H](/C=C/C1C(=O)C=C[C@H]1C/C=C\CCCC(=O)O)OC(C)=O (some centres not stated) | u | -77* | -37%[9.22 µM] | u | 7% | u
CSc1nc(-c2ccc(F)cc2)cc(=O)[nH]1 | -10% | 4 | 9.2µM* | 0% | -1% | i
SMILES | ATXN2 expr inh | IL1B secr inh | SW480 rerep | MCF10A rereplic | PINK1 expr mod | S2 tox
CCC1CN(Cc2c(C)nc3sccn23)Cc2cc(OC)ccc2O1 (configuration not stated) | x | x | x | x | 2% | i
CCN(Cc1ccccc1)C(=O)CN1C(=O)COc2ccc(S(=O)(=O)N3CCOCC3)cc21 | x | x | x | x | 0% | x
CC1(C)CC(=O)C2=C(C1)Nc1cc3c(cc1C2c1ccc(F)cc1)OCO3 (configuration not stated) | 5% | 0 | -15% | u | -1% | i
CC1CCN(CC(=O)Nc2cccc(C(=O)Nc3cccc(C(F)(F)F)c3)c2)CC1 | u | -75* | u | u | 10% | u
c1ccc2oc(C3=NNC(=NC4CC4)SC3)cc2c1 | u | -17 | u | 12µM* | -2% | i
Cc1nc2cc(-c3ccc(Cl)cc3)nn2c(NCCN(C)C)c1C | 0% | -75* | u | u | 0% | i
COC(=O)N1C(=O)[C@](Cc2ccccc2)(c2ccccc2)N1C(=O)OC | -26% | -103* | u | u | 1% | u
Cc1cc(C)c(Nc2cc(S(=O)(=O)O)c(N)c3c2C(=O)c2ccccc2C3=O)c(C)c1 | -34% | -55* | -16% | u | 8% | u
O=C(Nc1ccc(-n2cnnn2)cc1)c1cn2ccccc2n1 | 4% | -6 | u | 23% | -2% | i
CCC(C)c1ccc(Nc2ncccc2C#N)cc1 (configuration not stated) | 34% | 0 | 1% | -3% | 1% | i
CSCCC(C(=O)Nc1c(C)cccc1C)n1c(COc2ccc(C)cc2)nc2ccccc21 (configuration not stated) | x | -58* | x | x | x | x
CCOC(=O)C(C)Sc1nc(=O)n2cc(C)ccc2n1 (configuration not stated) | 18%[11.3 µM] | -101* | -13% | -1% | 2% | i
CN1/C(=C/C(=O)c2nc(S(C)(=O)=O)ncc2Cl)C(C)(C)c2ccccc21 | u | -100* | 12µM* | u | -1% | x
COc1ccc(NC(=O)NC(C)C2CC3CCC2C3)cc1 (configuration not stated) | 6% | -80* | 0% | 22% | 1% | i
COc1ccccc1C(=O)N(Cc1cc2cc3c(cc2nc1N(C)C)OCO3)CC1CCCO1 (configuration not stated) | x | x | x | x | 2% | x
C=CCn1c(Sc2ncc([N+](=O)[O-])s2)n[nH]c1=O | u | -103* | -5% | 29% | 2% | 30µM*
CCN1CCc2c(sc(NC(=O)c3ccc(S(=O)(=O)N(C)C4CCCCC4)cc3)c2C(N)=O)C1 | u | x | x | x | -5% | i
O=C(CC(=O)Nc1ccccc1[N+](=O)[O-])Nc1ccccc1[N+](=O)[O-] | -20% | -64* | 2% | 2% | -1% | i
Cc1ccc(-c2nc3c(c(=O)c4ccccc4n3C)c(=O)n2Cc2ccco2)cc1 | -8% | x | 18µM* | 2% | 0% | i
O=C(N/N=C/c1ccc([N+](=O)[O-])o1)c1ccc2c(c1)OCO2 | 10µM* | -6 | u | 27% | u | i
O=S(=O)(/C=C/C=C/S(=O)(=O)c1ccccc1)c1ccccc1 | u | -101* | u | u | -5% | 7.5µM*
